Bioassay records as filed in PubChem.
Most compounds without a hit are left out; they make up all but 2% or so of the library.
CHRM4 agonist = human M4 muscarinic receptor agonists, primary screen, CHO-K1 cells, Fluo-8 calcium fluorescence; CHO-K1 hM4/Gqi5; vehicle 0%, full acetylcholine response 100%; activation, % at 3 µM; hit rate 0.14% among 360,000;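 active = activation above the run mean over all test wells plus 3 SD, cut at about 32% in these data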;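 also: peak over basal fluorescence ratio per well then scaled between controls; 0% = DMSO wells and 100% = acetylcholine at EC100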
Target sequence (P08173 whole entry, looked up): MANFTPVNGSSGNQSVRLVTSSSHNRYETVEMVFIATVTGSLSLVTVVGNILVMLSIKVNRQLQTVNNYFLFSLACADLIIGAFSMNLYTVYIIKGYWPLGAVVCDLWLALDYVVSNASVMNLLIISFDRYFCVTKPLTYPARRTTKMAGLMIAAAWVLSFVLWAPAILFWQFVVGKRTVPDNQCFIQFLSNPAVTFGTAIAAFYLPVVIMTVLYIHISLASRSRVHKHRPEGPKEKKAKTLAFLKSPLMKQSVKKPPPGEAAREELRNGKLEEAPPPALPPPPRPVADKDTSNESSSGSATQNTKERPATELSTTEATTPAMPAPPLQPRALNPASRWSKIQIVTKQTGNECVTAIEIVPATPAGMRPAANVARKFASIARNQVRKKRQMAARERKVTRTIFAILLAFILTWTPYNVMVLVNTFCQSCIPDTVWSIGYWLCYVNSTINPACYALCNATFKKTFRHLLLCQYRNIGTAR
M1 ag parental = counter-screen for M1 agonists: effect in parental CHO-K1 cells. activation, % at 3 µM. AID 602248, 2012. Fluo-8 calcium fluorescence; scaled to maximal ATP response, vehicle zero. hit rate 0.48% among 360,000; in the data active = activation above about 15%;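 also: untransfected CHO-K1 host cells lacking M1 receptor as counterscreen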
M1 PAM parental = nonselective calcium activators in parental CHO-K1 cells, primary screen, counter-screen for M1 PAM project, cell-based, Fluo-8 calcium fluorescence, full deck, 1536-well; ATP EC20; 0% at ATP EC20, 100% at ATP max; AID 602247, 2012; hit rate 0.02% among 360,000; activation, % at 3 µM;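 active = activation above the run cutoff, the mean activation of all test compounds plus 3 SD, cut at about 40% in these data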;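 also: peak over basal fluorescence ratio in a 140 s read after ATP addition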
CHRM4 antagonist = human M4 muscarinic receptor antagonists, primary screen, CHO cells, Fluo-8 calcium fluorescence; CHO-hM4 cells, ACh EC80; inhibition, % at 3 µM; hit rate 0.73% among 360,000; AID 624125, 2012;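 active = inhibition above its plate's cutoff, the mean inhibition of sample wells plus 3 SD, cut at about 27% in these data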;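 also: 0% = acetylcholine EC80 with DMSO and 100% = DMSO without agonist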
CHO-K1 Ca antag = M1 antagonist counterscreen hit in parental CHO-K1 cells; AID 602250; hit rate 0.6% among 360,000; inhibition, % at 3 µM; ATP-induced calcium, Fluo-8 fluorescence;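 active = inhibition above a per-plate cutoff, the plate's mean sample inhibition plus 3 SD, cut at about 24% in these data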;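 also: 0% = DMSO plus EC80 ATP and 100% = DMSO alone without ATP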
CHRM4 PAM = human M4 muscarinic receptor positive allosteric modulators, primary screen, CHO-K1 cells, Fluo-8 calcium fluorescence | activation, % at 3 µM | AID 624126, 2012 | CHO-K1 hM4/Gqi5, ACh EC20; 0% = ACh EC20, 100% = maximal ACh | hit rate 0.4% among 360,000;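 active = activation above its plate's cutoff, the mean activation of sample wells plus 3 SD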
The depositor's hits bear a star.

SMILES	CHRM4 agonist	M1 ag parental	M1 PAM parental	CHRM4 antagonist	CHO-K1 Ca antag	CHRM4 PAM
COc1ccc(C(=O)Nc2ccc3c(c2)Cc2ccccc2-3)cc1	0.9	0.0	-5.7	3.0	24.1*	-0.4
CC12CN3CC(C)(CN(C1)C3c1ccc3c(c1)OCO3)C2O (centres undefined)	-0.4	4.7	-28.0	-0.9	100.3*	5.3
CCN(CC)CCN(Cc1cc2cc3c(cc2[nH]c1=O)OCO3)C(=S)NCCOC	0.3	-0.2	-0.3	-4.6	6.2	-3.8
COc1ccc(NC(=O)/C(Cl)=C(/Cl)S(=O)Cc2ccc(Cl)cc2)cn1 (centres undefined)	4.2	0.8	-14.2	30.2*	30.5*	-3.9
Cc1cccc2c1cnn2C(=O)Nc1cc(F)ccc1F	-0.2	1.4	11.1	8.0	-9.5	-3.0
CCn1c(SCCN2CCCCC2)nnc1-c1ccc(S(=O)(=O)N2CCOCC2)cc1	0.2	0.0	-1.6	32.7*	-3.8	-16.9
Cc1ccccc1S(=O)(=O)Cc1ccc(C(=O)NC2CCCCCC2)o1	4.5	2.8	21.4	8.5	-6.8	15.3*
NC(=O)CSc1nnnn1CC(CC(=O)O)c1ccccc1 (centres undefined)	0.5	-0.1	-5.7	1.4	24.8*	5.8
Cc1ccc(C(=O)NNC(=S)NC(=O)c2ccc(Cl)cc2Cl)cc1	160.4*	107.0*	-13.2	35.8*	13.2	-40.7
CCC/C(O)=C1\C(=O)CC(C)(C)CC1=Nc1ccc(OC)cc1	-1.7	0.1	17.1	0.0	-9.6	-2.5
O=C(/C=C/c1cn(-c2ccccc2)nc1-c1ccccc1)Nc1ccc(C(=O)O)cc1	-0.3	-0.1	2.1	71.5*	-2.7	-39.2
CC(=O)N1c2ccc(S(=O)(=O)NCCC(=O)Nc3ccc(C)c(F)c3)cc2CC1C (centres undefined)	2.3	2.2	-0.8	-4.1	-5.5	-10.5
CCOC(=O)c1c(N2C(=O)Nc3ccccc3N2O)n[nH]c1-c1cccc(Cl)c1	0.4	-0.5	-16.2	-1.9	23.8*	-4.6
c1ccc(CSc2nnc(-c3ccncc3)o2)cc1	1.3	0.2	-5.7	9.6	1.8	5.3
O=C(Nc1c2c(nn1-c1ccc(F)cc1)CS(=O)(=O)C2)c1ccc(Br)o1	-0.5	0.0	-8.7	-13.4	-15.2	-9.1
CCOC(=O)c1cnc(-n2nc(C)cc2C)nc1Nc1cccc(C(=O)O)c1	0.2	0.6	9.2	-13.7	-4.4	21.9
O=C(NNC(=O)c1cccc2ccccc12)c1ccccc1O	7.2	3.1	-15.1	-14.4	-6.7	17.4*
Cc1c(N(C)S(=O)(=O)c2cccc(C(=O)NCc3cccnc3)c2)c(=O)n(-c2ccccc2)n1C	1.4	0.2	1.3	-3.6	-5.8	-2.8
CC(C)(C)OC(=O)C[C@@H]1C/C=C\C[C@@H](CC(=O)NCCO)C(=O)N[C@H](Cc2ccccc2)COC1=O	0.4	-0.3	-5.7	-8.1	4.7	1.6
CC1(C(=O)NCc2ccc(Cl)cc2)CCN1C(=O)c1cccc(F)c1 (centres undefined)	0.7	0.2	26.4	-10.7	-17.3	2.3
COc1ccc(CN2CCNC(=O)C2CC(=O)N(Cc2nccn2C)C(C)C)c(OC)c1 (centres undefined)	0.7	-0.2	-9.1	-1.1	-4.4	30.8*
Cc1cc(OCC(=O)NNC(=O)c2cccs2)ccc1Br	2.4	2.7	2.2	-0.2	-17.1	0.5
NS(=O)(=O)c1ccc(CCNC(=O)c2cc(-c3cccs3)nc3ccccc23)cc1	16.8	5.6	15.6	15.7	11.1	-14.6
